# In the library only some 9.2% were active in any assay of this set; here they are far more common.
# SMN2 splice up = qHTS Assay for Enhancers of SMN2 Splice Variant Expression; HEK293 SMN2-luciferase splicing reporter, luminescence, 30-36 h; Potency, µM (doses to about 46.1 µM), for the others: top-dose activity change, positive = activation, most hits filed as activators; actives 2.8% (n = 210,000); AID 1458, 2008; note: % of control where 0% means no effect; nearly all actives have a fitted effect of over 55% in size
#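 qHTS luciferase splicing reporter: luminescence rises when SMN2 exon 7 is included in transfected HEK293 cells. Compound exposure lasted 30-36 h at 37C, with 4.5 mM final sodium butyrate as control, followed by a ONE-Glo read.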
# ELG1 genotoxic = qHTS screen for small molecules that induce genotoxicity in human embryonic kidney (HEK293T) cells expressing luciferase-tagged ELG1; HEK293T ELG1-luciferase reporter, luminescence, 16 h; Potency, µM (titrated, usually from 46 µM), for the others: at the highest dose activity change, positive = activation, hits mostly activators; actives 1.3% (n = 330,000); note: % of control where 0% means no effect; nearly all actives have a fitted effect of over 60% in size
#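 HEK293T cells expressing luciferase-tagged ELG1 were treated with compound or DMSO for 16 hr at 37°C. Luciferase activity was then read after 30 min with ONE-Glo at room temperature; rising signal flags genetic stress.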
# NPC1 prom act = qHTS Assay for NPC1 Promoter Activators; Huh7 NPC1 promoter luciferase reporter, 24 h; Potency, µM (highest dose often 9.22 µM), without a hit: at the highest dose activation, usual class: activators; actives 2.4% (n = 320,000); AID 485313, 2010; note: % of control where 0% means no effect; nearly all actives have a fitted effect of over 60% in size
#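 Luciferase expression driven by the NPC1 promoter was measured in stably transfected Huh7 cells after a 24 h compound incubation, using a luciferase reagent and a luminescence read.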
# FLuc counter = qHTS profiling assay for firefly luciferase inhibitor/activator using purifed enzyme and Km concentrations of substrates (counterscreen for miR-21 project) | Luciferin 4-monooxygenase (Photinus pyralis), P08659 | purified FLuc, Km substrates, luminescence inhibition | Potency, µM (titrated, usually from 57.5 µM), without a hit: top-dose activity change, negative = inhibition, usual class: inhibitors | actives 6.9% (n = 360,000) | AID 588342, 2011;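 note: plate controls were vehicle for no effect and reference inhibitor for full effect; nearly all actives have a fitted effect of over 55% in size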
# Target sequence (P08659 whole entry, looked up): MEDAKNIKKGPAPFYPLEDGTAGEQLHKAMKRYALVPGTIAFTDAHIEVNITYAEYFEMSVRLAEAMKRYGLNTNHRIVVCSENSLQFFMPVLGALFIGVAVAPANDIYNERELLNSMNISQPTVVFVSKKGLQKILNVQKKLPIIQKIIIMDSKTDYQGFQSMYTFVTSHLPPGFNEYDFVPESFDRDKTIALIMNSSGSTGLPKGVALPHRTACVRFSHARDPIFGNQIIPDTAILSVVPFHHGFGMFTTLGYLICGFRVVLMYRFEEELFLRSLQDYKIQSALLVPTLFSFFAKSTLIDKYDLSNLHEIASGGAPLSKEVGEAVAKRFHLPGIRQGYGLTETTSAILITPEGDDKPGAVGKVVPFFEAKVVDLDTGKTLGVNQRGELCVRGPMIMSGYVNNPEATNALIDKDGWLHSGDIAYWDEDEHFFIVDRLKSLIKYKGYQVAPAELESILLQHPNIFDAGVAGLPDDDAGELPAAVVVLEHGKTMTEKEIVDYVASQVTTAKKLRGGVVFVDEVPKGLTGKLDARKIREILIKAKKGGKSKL
#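 Purified P. pyralis luciferase (10nM final) with 10uM D-luciferin and 10uM ATP (Km levels) in 50mM Tris acetate pH 7.5, 10mM Mg acetate, 0.01% Tween-20, 0.05% BSA; qHTS 6-point titration, ~60 µM downward; luminescence read.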
# Rab9 prom act = qHTS Assay for Rab9 Promoter Activators. Huh7 Rab9 promoter-luciferase reporter, luminescence, 24 h. Potency, µM (highest dose often 9.22 µM), for inactives: top-dose activation, negative = inhibition, most hits filed as activators. actives 2.8% (n = 320,000). AID 485297, 2010; note: % of control where 0% means no effect; nearly all actives have a fitted effect of over 60% in size
#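 Quantitative HTS format; Huh7 Rab9-luciferase reporter cells (1500/well) receive compound 2 h post-plating, incubate 24 h at 37 °C, then get luciferase reagent for 10 min before luminescence reading.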
# ELG1 DNA repair = qHTS screen for small molecules that inhibit ELG1-dependent DNA repair in human embryonic kidney (HEK293T) cells expressing luciferase-tagged ELG1 | HEK293T ELG1-luciferase reporter, luminescence, 16 h; DNA damage induced by 5-fluorouridine | actives 2.3% (n = 330,000) | Potency, µM (titrated, usually from 46.1 µM), inactives show top-dose activity change, negative = inhibition, most hits filed as inhibitors | AID 504467, 2011; note: % is set by controls: 0 for no effect and ±100 for the full control effect; nearly all actives have a fitted effect of over 55% in size
#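 Reporter activity after DNA damage by 5-fluorouridine is monitored. Compound-treated cells incubate 16 hr at 37 °C, then ONE-Glo is added for 30 min before luminescence reading.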
# Active calls of the source: *; ? = inconclusive; / = not tested or not shown. Calls come from the whole dose curve; as a rule, active = well fitted curve in the direction sought with a large enough effect; inconclusive = small, poorly fitted or top-dose-only effect, or another doubt; inactive = no such curve, though single readings can be large; an effect the other way counts as inactive or inconclusive. Potency is the fitted concentration of half-maximal effect.
SMILES,SMN2 splice up,ELG1 genotoxic,NPC1 prom act,FLuc counter,Rab9 prom act,ELG1 DNA repair
COc1ccc2nc(SCC(=O)N3CCCCC3)c(C#N)cc2c1,/,1%,-2%,-2%,-3%,-2%
COc1ccc2nc(-c3ccccc3)cc(C(=O)OCC(=O)N3CCCCC3)c2c1,/,-8%,-3%,21µM*,-1%,?
COc1ccc(-c2noc(C3CC(=O)N(c4ccc(C)c(F)c4)C3)n2)c(OC)c1 (stereo not given),/,/,/,4%,/,/
Cc1ccc(/C=C/C(=O)Nc2ccc(Oc3ccccc3)cc2)o1,-47%,9%,-5%,6µM*,1%,?
C1=C(c2ccc(-c3ccccc3)cc2)Nc2ncnn2C1c1ccco1 (stereo not given),24%,10%,2.8µM*,21µM*,3.2µM*,?
Cc1cc(=O)c2cc(C(=O)Nc3ccc(F)cc3)ccc2[nH]1,/,/,/,-2%,/,/
Cc1cccc(Nc2ccccc2C(=O)O)c1C,-11%,1%,2%,?,1%,4%
COc1ccc(CN2C(=O)CN=C2Nc2cc(C)ccc2C)cc1,-21%,18µM*,13%,-1%,30%,?
C=CCn1c(N)c(C(=O)Nc2cccc(C)c2)c2nc3ccccc3nc21,12%,-2%,0%,-9%,0%,-1%
Cc1ccc(C)c(NC(=O)c2cc3ccccc3o2)c1,/,17%,?,13µM*,4µM*,?
CCn1nnc2cc(C(=O)Nc3cccc(C)c3C)ccc21,/,/,/,-7%,/,/
Cc1cc(C)c2c(c1)C(=O)/C(=C/c1ccc(C(=O)O)cc1)CC2,/,14%,19%,19µM*,20%,?
S=C(NC1CCCC1)N1CCN(C/C=C/c2ccccc2)CC1,-42%,-3%,-19%,-1%,-19%,18µM*
CCOC(=O)CNC(=O)Cn1cnc2c(cnn2-c2ccc(C)cc2)c1=O,/,1%,-8%,0%,4%,-8%
CCOC(=O)c1ccc(CN(Cc2ccc(C)cc2)S(=O)(=O)c2ccc(F)c(C(=O)Nc3ccc(C)c(F)c3)c2)cc1,/,/,/,2%,/,/
CCOC(=O)c1c(NC2OC(=O)c3c2ccc(OC)c3OC)sc(C(=O)OC(C)(C)C)c1C (stereo not given),/,?,26%,17µM*,22%,?
COC(c1ccccc1)c1nnc(CCC(=O)N(C)C(C2CC2)C2CC2)o1 (stereo not given),/,?,?,13µM*,2.8µM*,?
CCOC(=O)c1cc(OC(=O)c2ccccc2F)n(-c2ccccc2)n1,-6%,/,/,-1%,/,/
Cc1cc(C(=O)Cn2nnc3ccccc3c2=O)c(C)n1Cc1cccs1,0%,2.6µM*,0.35µM*,0.6µM*,0.45µM*,?
COc1ccccc1OCc1nnc(-c2ccccc2)o1,26%,/,/,?,/,/
CC(C)(C)NC(=O)CN1CCCN(C(=O)c2cccc(S(=O)(=O)N3CCc4ccccc43)c2)CC1,/,-1%,3%,-5%,0%,-20%
Cc1ccc(S(=O)(=O)N2CCOCC2)cc1NC(=O)CNCc1ccccc1Cl,/,-2%,-5%,15%,-3%,?
CCN(C(=O)C1=COCCO1)c1nc2c(C)cccc2s1,/,21µM*,29%,15µM*,?,?
CCOC(=O)c1cc(-c2ccc(OC)c(S(=O)(=O)N3CCN(c4ccccc4)CC3)c2)on1,/,/,/,1%,/,/
Cc1ccc(-c2nn(CC(=O)NC3CCCC3)c3c2cnc2ccc(F)cc23)cc1C,/,/,/,0%,/,/
SMILES,SMN2 splice up,ELG1 genotoxic,NPC1 prom act,FLuc counter,Rab9 prom act,ELG1 DNA repair
CCn1c(-c2cc(-c3cccc(OC)c3)nc3ccccc23)n[nH]c1=S,2%,3%,-2%,24µM*,-1%,-5%
CC(CCc1ccccc1)NC(=O)c1ccc(C(=O)NC(C)CCc2ccccc2)cc1 (stereo not given),-53%,-13%,-14%,3%,-16%,5.2µM*
COc1ccc(NC(=O)[C@H](C)NC(=O)C2CCN(S(=O)(=O)c3ccc(C)cc3)CC2)cc1OC,/,2%,-1%,-1%,5%,0%
O=S(=O)(c1ccc(-c2n[nH]c(=S)o2)cc1)N1CCCC1,/,3%,-2%,-3%,0%,6%
O=C(c1cc2c(s1)-c1ccccc1OC2)N1CCCC1,-22%,?,?,12µM*,2.8µM*,?
CC1CCN(C(=O)Cn2c(-c3cccs3)cc3cc(Cl)ccc32)CC1,/,/,/,3%,/,/
COc1ccc(OC)c(NC(=O)c2cc3c(=O)n4ccccc4nc3n2C)c1,-15%,10%,-8%,3%,0%,-7%
CC(=O)Nc1cccc(NC(=O)c2ccccc2OCc2ccccc2)c1,/,-21%,-3%,-12%,3%,?
COc1cc(/C=C(\C#N)C(=O)Nc2ccccn2)ccc1O,/,?,-3%,11µM*,-2%,?
CC(=O)c1cccc(NC(=O)COC(=O)c2ccccc2C)c1,/,?,?,21µM*,27%,?
CC(C)n1c(SCC(=O)NC2CC2)nnc1C1CC1,/,4%,15%,7%,14%,1%
CCCCNc1nnc(SCC(=O)N2CCN(S(=O)(=O)c3ccc4ccccc4c3)CC2)s1,-23%,-9%,0%,7%,-2%,23µM*
CCc1cccc(C)c1NC(=O)C1CCN(c2nnc(C)c3c(C)n(-c4ccccc4)nc23)CC1,/,/,/,0%,/,/
Cc1ccc(/C=C/c2nc3ccccc3[nH]2)o1,4µM*,?,0.71µM*,0.85µM*,0.45µM*,?
Nc1cc(N)nc(SCC(=O)Nc2ccccc2N2CCOCC2)n1,/,1%,2%,1%,0%,8%
O=C(CN1CCCCC1)Nc1scc2c1c(=O)oc1ccccc12,/,15%,?,-9%,2.8µM*,?
O=C(CSc1nc2ccccc2n1Cc1cccc(C(F)(F)F)c1)NCc1ccccc1,/,/,/,5%,/,/
Cc1ccc(NC(=O)/C(Cl)=C\c2ccccc2)cc1,2%,-5%,-5%,0%,7%,0%
O=C(O)c1cccnc1Nc1ccc(Cl)cc1,10µM*,0%,22%,17µM*,?,?
CCOC(=O)C1=C(CC)Nc2ccccc2N=C1NC(=O)c1cc(C)on1,/,-4%,-6%,6%,3%,-8%
Cc1cc(NC(=O)c2ccccc2F)ncc1NC(=O)c1cccs1,?,13%,16%,?,29%,?

# Assay outcomes: PubChem BioAssay, National Center for Advancing Translational Sciences (NCATS)
